Assay outcomes as filed in PubChem BioAssay.
A selection: hits, their analogues and other compounds. The true share with any hit is near 7.1%.
SW480 rereplic – DNA re-replication induction in SW480 cells; SW480 DNA re-replication, Hoechst DNA content imaging, 48 h; actives 1.8% (n = 340,000); Potency, µM (top dose mostly 46.1 µM), without a hit: top-dose re-replication activation, hits mostly activators; also: % of control where 0% means no effect; nearly all actives have a fitted effect of over 55% in size
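SW480 cells exposed to compounds for 48 hr at 37 C, 5% CO2, then Hoechst-stained 40 min. Nuclear DNA content imaged by fluorescence scanning (405 nm excitation, 500-530 nm emission); re-replication scored as increased high-intensity nuclei.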
AT treatment – potential ataxia-telangiectasia treatments restoring KAP-1 phosphorylation; F2112 A-T fibroblasts, KAP-1 phosphorylation AlphaLISA; neocarzinostatin DNA damage 30 min before lysis; actives 0.19% (n = 320,000); AID 485349; Potency, µM (titrated, usually from 57.5 µM), without a hit: at the highest dose activation, usual class: activators; also: % of control where 0% means no effect; nearly all actives have a fitted effect of over 45% in size
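hTERT-immortalized A-T patient fibroblasts (F2112), 500 cells/well in OPTI-MEM, 1% FBS, got compounds for 60 min, then NCS for 30 min at 37C. Lysates were then assayed for phospho-KAP-1 by AlphaLISA (anti-pKAP1 donor, anti-KAP1 acceptor beads), 6 hr at 25C.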
ELG1 genotox – inducers of genotoxicity in HEK293T ELG1-luciferase cells. Potency, µM (doses to about 46 µM), without a hit: top-dose activity change, positive = activation, usual class: activators. HEK293T ELG1-luciferase reporter, luminescence, 16 h. actives 1.3% (n = 330,000); also: % of control where 0% means no effect; nearly all actives have a fitted effect of over 60% in size
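DMSO vehicle served as control against compound-treated ELG1-luciferase HEK293T cells; exposure lasted 16 hr at 37 °C and 5% CO2, followed by ONE-Glo luminescence detection after 30 min.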
p53 reactivator – re-activators of mutant p53; H1299 p53-A138V BP100-luciferase reporter, luminescence, 24 h; Potency, µM (titrated, usually from 92.2 µM), for inactives: at the top dose activity change, positive = activation, actives largely listed as activators; actives 0.063% (n = 320,000); also: % of control where 0% means no effect; nearly all actives have a fitted effect of over 45% in size
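p53-null H1299 cells stably carrying temperature-sensitive p53-A138V and a BP100-luciferase reporter were pinned with compounds (4-point, 1:5 series) and held 24 hrs at 37 deg C. Luminescence was read 10 min after detection reagent.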
ELG1 DNA repair – blocks ELG1-dependent DNA repair in HEK293T cells. HEK293T ELG1-luciferase reporter, luminescence, 16 h; DNA damage induced by 5-fluorouridine. actives 2.3% (n = 330,000). Potency, µM (titrated, usually from 46.1 µM), without a hit: at the top dose activity change, negative = inhibition, hits mostly inhibitors. AID 504467; also: % is scaled to controls: 0 for no effect and ±100 for the full control effect; nearly all actives have a fitted effect of over 55% in size
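Reporter activity after DNA damage by 5-fluorouridine is monitored. Compound-treated cells incubate 16 hr at 37 °C, then ONE-Glo is added for 30 min before luminescence reading.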
MCF10A rerep – DNA re-replication induction in MCF 10a cells; MCF 10A DNA re-replication, Hoechst nuclear intensity, 48 h; Potency, µM (titrated, usually from 46.1 µM), without a hit: at the top dose activity, positive = re-replication, most hits filed as activators; actives 2.9% (n = 350,000); AID 624296; also: % of control where 0% means no effect; nearly all actives have a fitted effect of over 50% in size
An asterisk follows results filed as active; [ ] = dose if it differs, or a comment. Calls follow the shape of the dose curve; as a rule, active = well fitted curve in the direction sought with a large enough effect; inconclusive = small, poorly fitted or top-dose-only effect, or another doubt; inactive = no such curve, though single readings can be large; an effect the other way counts as inactive or inconclusive. Potency is read from the fitted curve at half-maximal effect.

CC(C(=O)Nc1ccc(F)c(F)c1F)N(C)Cc1cccs1 (configuration not stated) was read as SW480 rereplic -4%, AT treatment 0%, ELG1 genotox -5%, p53 reactivator 4%, ELG1 DNA repair 0% and MCF10A rerep 8%.
Screening COc1cccc(NC(=S)N2CCC(c3ccc(C)cc3)C2)c1 (configuration not stated) returned SW480 rereplic 8%, AT treatment -6%, ELG1 genotox 7%, p53 reactivator inconclusive, ELG1 DNA repair inconclusive and MCF10A rerep inconclusive.
Screening CCOc1ccccc1OCC(=O)NCc1ccco1 returned SW480 rereplic 13%, AT treatment -5%, ELG1 genotox -3%, p53 reactivator 3%, ELG1 DNA repair inconclusive and MCF10A rerep 16µM*.
`COc1ccc(OC)c(NC(=O)c2cn(C)c(=O)c3cc(OC)c(OC)cc23)c1` gave SW480 rereplic 24%, ELG1 genotox -2%, p53 reactivator -20%, ELG1 DNA repair 21µM* and MCF10A rerep 11%.
COc1ccc(/C=C/C(=O)N(CCC(N)=O)c2ccccc2)cc1S(=O)(=O)N1CCOCC1 was read as SW480 rereplic 4.6µM*, AT treatment -2%, ELG1 genotox 4%, p53 reactivator 0%, ELG1 DNA repair 19% and MCF10A rerep -1%.
`CCCCCCCCN1[C@@H](CC(=O)O)c2cc(C(F)(F)F)ccc2S1(=O)=O` gave SW480 rereplic inconclusive and MCF10A rerep 22%.
`CCN(CC)S(=O)(=O)c1ccc2oc(SCC(=O)Nc3cc(C)on3)nc2c1` gave SW480 rereplic inconclusive, AT treatment -1%, ELG1 genotox -1%, p53 reactivator inconclusive, ELG1 DNA repair 10µM* and MCF10A rerep 17%.
`Cc1noc(C)c1S(=O)(=O)N1CCCC(C(=O)Nc2ccc(Cl)cn2)C1` (configuration not stated) gave SW480 rereplic -1%, AT treatment -5%, ELG1 genotox -7%, p53 reactivator -4%, ELG1 DNA repair 16µM* and MCF10A rerep 2%.
`COC(=O)CC(c1ccc(F)cc1)n1c(C)ccc1C` (configuration not stated) gave SW480 rereplic 9%[1.84 µM], AT treatment -4%, ELG1 genotox 9%, p53 reactivator 16%, ELG1 DNA repair 11% and MCF10A rerep 23µM*.
CCCn1c(SCC(=O)NC2CCC(C)CC2)n[nH]c1=O (configuration not stated) was read as SW480 rereplic -43%, AT treatment 6%, ELG1 genotox -3%, p53 reactivator 2%, ELG1 DNA repair 8% and MCF10A rerep 2%.
Screening CCOC(=O)c1c(NC(=O)C2=C(C)NC(=S)NC2c2ccccc2C(F)(F)F)sc(C)c1C (configuration not stated) returned SW480 rereplic inconclusive, ELG1 genotox -1%, p53 reactivator -10%, ELG1 DNA repair 23µM* and MCF10A rerep 17%.
Screening Cc1cc(N/N=C/c2ccco2)c2ccccc2n1 returned SW480 rereplic 3%, AT treatment 3%, ELG1 genotox 0%, p53 reactivator 5%, ELG1 DNA repair 13% and MCF10A rerep 0%.
For O=C(CN1CCC(C(=O)c2ccc3c(c2)OCCO3)CC1)Nc1ccccc1C(F)(F)F the results were SW480 rereplic 4%, AT treatment 11%, ELG1 genotox -11%, p53 reactivator -4%, ELG1 DNA repair -26% and MCF10A rerep 16µM*.
For COc1cc(NC(=O)COc2ccc(Cl)cc2)ccc1-c1cc2ccccc2oc1=O the results were SW480 rereplic inconclusive, AT treatment 15%, ELG1 genotox 4%, p53 reactivator 15%, ELG1 DNA repair inconclusive and MCF10A rerep 7.3µM*.
